“And” between values parts separate entries of the source, which are not always exact repeats. Equal entries are not always repeated. The campaign covered roughly 5,500 compounds. About 2,000 (36%) were called active. Roughly 18% stayed inconclusive and do not appear here. Rule as the data show it: active = normalized growth mostly below about 0.91 (no sharp cut-off); inconclusive = no clear call, values can overlap the other calls; inactive = mostly above about 0.92. The list shows a part of the results.
Assay: chemical genetic growth profiling, strain panel (AID 1159580);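 also: tested at 20 µM; growth read once vehicle control cultures reached saturation at 30 °C; 1 = growth at the plate median or of vehicle wells; lower values mean less growth of the strain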
Details: S. cerevisiae deletion strains, growth OD

Measured: normalized growth

OCc1ccccc1O[C@@H]1O[C@H](CO)[C@@H](O)[C@H](O)[C@H]1O
inactive: locus YAL013W, strain DEP1, active compounds read low 0.994 | locus YAL021C, strain ccr4, active compounds read low 0.98 | locus YAL026C, strain drs2, active compounds read low 0.99 | locus YAL030W, strain snc1, active compounds read low 0.964 | locus YBL061C, strain skt5, active compounds read low 0.983 | locus YBR009C, strain hhf1, active compounds read low 0.977 | locus YBR021W, strain FUR4, active compounds read low 1.04 | locus YBR023C, strain chs3, active compounds read low 0.99 | locus YBR171W, strain sec66, active compounds read low 0.98 | locus YBR229C, strain ROT2, active compounds read low 0.95 | locus YBR231C, strain swc5, active compounds read low 0.983 | locus YBR279W, strain paf1, active compounds read low 0.983 | locus YCL011C, strain gbp2, active compounds read low 0.98 | locus YCL016C, strain dcc1, active compounds read low 0.991 | locus YCL029C, strain bik1, active compounds read low 0.994 | locus YCL069W, strain vba3, active compounds read low 1 | locus YCR088W, strain abp1, active compounds read low 0.98 | locus YDL005C, strain med2, active compounds read low 0.989 | locus YDL035C, strain GPR1, active compounds read low 1 | locus YDL040C, strain nat1, active compounds read low 0.994 | locus YDL074C, strain BRE1, active compounds read low 0.966 | locus YDL101C, strain DUN1, active compounds read low 0.976 | locus YDL134C, strain PPH21, active compounds read low 0.987 | locus YDL185W, strain tfp1, active compounds read low 0.983 | locus YDL192W, strain arf1, active compounds read low 0.994 | locus YDR001C, strain nth1, active compounds read low 0.984 | locus YDR069C, strain doa4, active compounds read low 0.987 | locus YDR101C, strain arx1, active compounds read low 0.946 | locus YDR137W, strain rgp1, active compounds read low 1.02 | locus YDR150W, strain NUM1, active compounds read low 0.98 | locus YDR159W, strain sac3, active compounds read low 0.944 | locus YDR162C, strain NBP2, active compounds read low 0.997 | locus YDR195W, strain ref2 0.962 | locus YDR297W, strain sur2, active compounds read low 1 | locus YDR318W, strain mcm21, active compounds read low 0.999 | locus YDR334W, strain swr1, active compounds read low 0.925 | locus YDR335W, strain msn5, active compounds read low 0.989 | locus YDR388W, active compounds read low 0.996 | locus YDR392W, strain spt3, active compounds read low 0.984 | locus YDR502C, strain sam2, active compounds read low 0.987 | locus YEL003W, strain gim4, active compounds read low 0.984 | locus YEL037C, strain rad23, active compounds read low 0.984 | locus YEL061C, strain CIN8 (second series), active compounds read low 0.972 | locus YEL061C, strain CIN8, active compounds read low 0.978 | locus YER015W, strain faa2, active compounds read low 0.998 | locus YER016W, strain bim1, active compounds read low 0.992 | locus YER110C, active compounds read low 0.994 | locus YER111C, strain swi4, active compounds read low 1.01 | locus YER155C, strain BEM2 (second series), active compounds read low 0.998 | locus YER155C, strain BEM2, active compounds read low 0.996 | locus YER167W, strain BCK2, active compounds read low 0.99 | locus YFR010W, strain ubp6, active compounds read low 0.998 | locus YGL078C, strain dbp3, active compounds read low 0.988 | locus YGL086W, strain mad1, active compounds read low 0.97 | locus YGL167C, strain pmr1, active compounds read low 1 | locus YGL173C, strain kem1, active compounds read low 0.995 | locus YGL227W, strain vid30, active compounds read low 0.965 | locus YGL240W, strain doc1, active compounds read low 0.996 | locus YGL248W, strain PDE1, active compounds read low 0.979 | locus YGL253W, strain hxk2, active compounds read low 0.987 | locus YGR078C, strain PAC10, active compounds read low 0.97 | locus YGR135W, strain pre9, active compounds read low 1.07 | locus YGR229C, strain SMI1, active compounds read low 1.01 | locus YGR252W, strain gcn5, active compounds read low 1.08 | locus YHR013C, strain ard1, active compounds read low 1.04 | locus YHR027C, strain rpn1, active compounds read low 0.959 | locus YHR030C, strain SLT2, active compounds read low 0.992 and 0.993 | locus YHR079C, strain IRE1 (second series), active compounds read low 0.983 | locus YHR079C, strain IRE1, active compounds read low 1.03 | locus YHR094C, strain hxt1, active compounds read low 1 | locus YHR129C, strain ARP1, active compounds read low 0.991 | locus YHR142W, strain chs7, active compounds read low 0.984 | locus YHR200W, strain rpn10, active compounds read low 0.987 | locus YIL066C, strain RNR3, active compounds read low 0.967 | locus YIL073C, strain SPO22, active compounds read low 1.02 | locus YIL125W, strain kgd1, active compounds read low 0.989 | locus YIR030C, strain dcg1, active compounds read low 0.997 | locus YJL092W, strain hpr5, active compounds read low 0.997 | locus YJL095W, strain BCK1 (second series), active compounds read low 0.987 | locus YJL095W, strain BCK1, active compounds read low 0.978 and 1.01 | locus YJL115W, strain asf1, active compounds read low 0.992 | locus YJL129C, strain trk1, active compounds read low 0.967 | locus YJL134W, strain LCB3, active compounds read low 0.991 | locus YJL154C, strain vps35, active compounds read low 0.991 | locus YJL164C, strain tpk1, active compounds read low 0.993 | locus YJL166W, strain qcr8, active compounds read low 1.01 | locus YJL168C, strain set2, active compounds read low 0.986 | locus YJL187C, strain SWE1 (second series), active compounds read low 0.952 | locus YJL187C, strain SWE1, active compounds read low 0.997 | locus YJR043C, strain POL32, active compounds read low 0.994

From PubChem BioAssay AID1159580 (chemical genetic matrix, 2015)
